Compound activity as filed in PubChem BioAssay.
An excerpt weighted towards active compounds, which were near 13% of everything screened.
Pf growth 48h – P. falciparum growth inhibition at 48 hours (one generation). P. falciparum luciferase growth in erythrocytes, 48 h. Potency, µM (doses to about 28.7 µM), without a hit: top-dose activity change, negative = inhibition, actives largely listed as inhibitors. actives 5.9% (n = 310,000); also: potency is read from the fitted curve at half-maximal effect
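Erythrocytes infected with P. falciparum carrying an integrated firefly luciferase reporter (2% hematocrit, 0.1% parasitemia final) were exposed to compounds in RPMI 1640 with 0.5% Albumax at 37 C, 5% CO2. Growth inhibition was scored as reduced luminescence.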
HCV inhibitor – blocks hepatitis C virus; Huh7.5.1 HCVcc-Cre infection, luciferase reporter, 44 h; Potency, µM (top dose mostly 41.8 µM), for the others: at the highest dose activity change, negative = inhibition, usual class: inhibitors; actives 3.4% (n = 340,000); also: potency is read from the fitted curve at half-maximal effect
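Luciferase read-out (15 sec integration) after a 15 min room-temperature substrate step quantifies HCVcc-Cre infection. Cells, 1,000 per well, had compound added 4 h post-plating, then virus at ~0.5 moi, and were cultured 44 h.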
Pf growth 96h – P. falciparum growth inhibition at 96 hour, primary screen for plastid delayed-death inhibitors. P. falciparum luciferase reporter growth, 96 h. Potency, µM (titrated, usually from 28.7 µM), inactives show at the highest dose activity change, negative = inhibition, actives largely listed as inhibitors. actives 6.9% (n = 320,000). AID 504834; also: potency is read from the fitted curve at half-maximal effect
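Infected RBCs, 2% Hct / 0.05% parasitemia final; luciferase-reporter P. falciparum; cpd 96 h, 37 C, 5% CO2; luciferase detection reagent; luminescence.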
HCMV antiviral – inhibitors of human cytomegalovirus | AID 1259415 | actives 4.5% (n = 410,000) | HFF cells, HCMV-luciferase reporter, 72 h; stronger effect = lower value | activity change, negative = inhibition, % at 57.5 µM; in the data active = activity change below about -60%; inconclusive = no clear call, values can overlap the other calls; inactive = above about -39%
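Two-dose cell screen: HFF monolayers treated with compounds and infected with luciferase-expressing HCMV at 1 PFU/cell, 72 h at 37C, then lysed for luciferase measurement.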
* marks the source's active call; other numbers are inactive results; ? = inconclusive; . = not tested or not shown; [ ] = another dose, or the depositor's remark. Unless noted, calls follow the shape of the dose curve; as a rule, active = well fitted inhibition curve with a large enough effect; inconclusive = small, poorly fitted or top-dose-only effect, or another doubt; inactive = no such curve, though single readings can be large or run the other way. % is scaled to controls: 0 for no effect and ±100 for the full control effect.

SMILES	Pf growth 48h	HCV inhibitor	Pf growth 96h	HCMV antiviral
Cc1ccc2nc3c(c(Nc4cccc(O)c4)c2c1)CCC3	5.22µM*	-23.5%	21.5%	12.5
O=C(NC1CCCC1)C1C(c2ccccc2)=Nc2ccccc2N1C(=O)c1ccc(C(F)(F)F)cc1 (stereo unspecified)	.	.	.	-83.4*
Cc1cccc(C)c1NC(=O)c1ccc2nc(CCc3ccccc3)oc2c1	.	.	.	-3.0
Cn1c(=O)c2c(nc(Sc3nc4ccccc4n3CC(=O)N3CCCCC3)n2C)n(C)c1=O	?	-0.8%	88.7%	-62.9*
Cn1c(=O)c2nc(Cl)c(-c3ccccc3)nc2n(C)c1=O	4.15µM*	11.5%	?	?
CC1CCN(CCC(=O)Nc2ccc3c(c2)CCC3)CC1	-2.4%	?	-9.0%	-80.4*
COc1cccc(C2C(C(N)=O)=C(C)Nc3ncnn32)c1 (stereo unspecified)	.	.	.	8.9
S=C(NCCCN1CCOCC1)N1CCN(c2nc(-c3ccccc3)cs2)CC1	?	?	63.3%	?
Cc1ccc(NC(=O)C2(C)Cc3ccccc3C(=O)O2)cc1 (stereo unspecified)	1.7%	-23.8%	24.4%	-60.1*
CCN(CC)S(=O)(=O)c1ccc(N2CCOCC2)c(NC(=O)c2cccc3ccccc23)c1	?	2.7%	?	-22.9
Clc1cc2cccnc2c2ncccc12	11.7µM*	2.82µM*	11.7µM*	-95.7*
CCC(C)Sc1nc2c(c(=O)[nH]1)C(c1cccs1)C1=C(CCCC1=O)N2 (stereo unspecified)	?	-1.7%	?	-92.8*
Brc1ccc(CNc2nc3ccccc3n2CCN2CCCCC2)cc1	?	?	13.1µM*	-0.2
COc1cccc(C(=O)c2sc(Nc3ccc(C)cc3C)c(S(=O)(=O)c3ccccc3)c2N)c1	.	.	.	1.0
Cc1ccccc1NC(=S)NC(=O)c1cc(-c2ccccc2)nc2ccccc12	?	?	9.28µM*	11.6
Cc1cccn2c(=O)cc(COc3cccc(NC(=O)c4ccccc4F)c3)nc12	.	.	.	-90.9*
c1ccc(Oc2cccc(OCCCCN3CCCC3)c2)cc1	-14.4%	10µM*	-81.7%	?
O=C(Nc1ccc(F)cc1F)Nc1csc2ccccc12	4.65µM*	?	?	-18.1
COc1ccc(C)cc1S(=O)(=O)Nc1cccnc1	24.3%	18.0%	6.57µM*	65.2
O=C(NCCCCC(NC(=O)C1CCCCC1)C(=O)O)c1ccccc1 (stereo unspecified)	?	16.3%	8.28µM*	-11.1
Nc1c(Br)cc2c3c(cccc13)-c1ccccc1-2	.	2.82µM*	.	-33.1
CC(C)(C)NC(=O)c1csc(C(O)c2ccc(C(C)(C)C)cc2)n1 (stereo unspecified)	.	.	.	-96.0*
Cn1c(Oc2cccnc2CN2CCCC2)nc2cc(-c3cccc(C(F)(F)F)c3)sc2c1=O	.	.	.	-19.0
COc1ccc(CN(C(=O)CSc2nnc(-c3c[nH]c4ccccc34)o2)c2ccc(F)cc2)cc1OC	4.15µM*	5.01µM*	?	-70.1*
CS(=O)(=O)c1ccc(Nc2cc3c(cn2)ncn3Cc2ccco2)cc1	.	.	.	-18.4
SMILES	Pf growth 48h	HCV inhibitor	Pf growth 96h	HCMV antiviral
O=C(N/N=C/c1c[nH]c2ccccc12)C1COc2ccccc2O1 (stereo unspecified)	-3.8%	?	10.4µM*	-27.0
CCCc1cc(=O)[nH]c(SCC(=O)N2CCN(S(=O)(=O)c3ccccc3)CC2)n1	-8.8%	1.3%	?	7.4
COc1cc(NC(=O)CCS(=O)(=O)c2ccc3c(c2)oc(=O)n3C)cc(OC)c1OC	-28.7%	2.5%	2.33µM*	-10.1
CCCCCCCCCn1c2c(c(=N)c3c1CCC3)CCCC2	?	3.16µM*	27.4%	.
Cc1cccnc1Nc1nc(-c2ccc(F)cc2)cs1	72.5%	?	0.0%	-9.8
CCc1ccccc1OCC(=O)Nc1cccc(S(=O)(=O)N2CCCC2)c1	?	?	?	-28.9
COc1ccc(CNC(=O)Cn2ccc3cc(S(=O)(=O)N4CCCCCC4)ccc32)c(OC)c1	.	.	.	-15.4
Cc1ccccc1OCC(=O)Nc1ccc2c(c1)OCCO2	83.5%	-6.3%	149.5%	3.9
CCOC(=O)Cn1c(=O)n(C2CCCCC2)c2nc(-c3ccc(Cl)cc3)nc(C(N)=O)c21	.	.	.	13.8
COc1ccc(C(C)(O)c2nc(-c3ccncc3)cs2)cc1 (stereo unspecified)	.	.	.	-37.7
COc1ccc(CCn2cc3c(c2-c2ccccc2Br)c(=O)n(C)c(=O)n3C)cc1OC	.	.	.	2.5
CCN(CC(=O)NCc1cccs1)C(=O)COc1cccc(C(F)(F)F)c1	?	-19.6%	?	20.3
Cc1ccc(NS(=O)(=O)c2ccc3c(c2)oc(=O)n3C)cc1C	-13.1%	?	-5.7%	-100.7*
CCC(=O)NC(Nc1sc2c(c1C(=O)OC)CCC2)C(Cl)(Cl)Cl (stereo unspecified)	?	?	?	-24.4
CCC(C)c1ccc(NC(=S)NCCn2cc(Br)cn2)cc1 (stereo unspecified)	?	-26.2%	?	-15.5
CCCC(=O)C1=C(c2ccc(C)c(C)c2)N(C(=O)CCC)n2c(CC)nnc2S1	.	.	.	-76.0*
CCOC(=O)c1[nH]c(C)c(CCC(=O)NCc2ccc(N(C)C)cc2)c1C	.	.	.	6.3
COC(=O)c1ccc(NC(=O)CSc2nc3cc4ccccc4cc3[nH]2)cc1	.	.	.	13.6
C=C[C@@H]1c2ccccc2N(S(=O)(=O)c2ccc(C)cc2)[C@H](c2ccc(OC(C)=O)cc2)C1(C#N)C#N	3.7µM*	?	?	?
COc1ccc(S(=O)(=O)N(CC(=O)NC(C)c2ccccc2)c2ccc(C)cc2)cc1OC (stereo unspecified)	.	.	.	-88.4*
CCN(CC)C(=O)Cn1c(SCCOc2ccc(Cl)cc2)nc2ccccc21	.	.	.	-5.7
Cc1ccc(-c2nc(SCC(=O)NCc3ccco3)c3c(=O)n(C)c(=O)n(C)c3n2)cc1	.	.	.	4.0
Cc1ccc(Sc2ccc(N3CCCC(C(=O)Nc4ccc(F)cc4)C3)nn2)cc1 (stereo unspecified)	.	.	.	-24.1
O=C(Nc1ccc(F)cc1)Nc1cc(OCC(F)(F)F)cc(OCC(F)(F)F)c1	?	?	?	-101.3*
O=C([C@H]1O[C@@H](n2ccc(=O)[nH]c2=O)[C@H](O)[C@@H]1O)N(CCC1=CCCCC1)CC1CC1	.	.	.	0.9
COc1ccc(NC(=O)CCCn2c(=S)[nH]c3ccccc3c2=O)cc1	-24.8%	?	?	2.8
CCOC(=O)Cn1c(=N)n(CCOc2ccc(OC)cc2)c2ccccc21	7.8%	-3.5%	.	1.7
CCc1ccc(C(=O)NNC(=O)c2ccc3c(=O)n4c(nc3c2)CCC4)cc1	10.9%	9.8%	26.7%	37.4
O=C(CSc1nnc(-c2cccs2)o1)Nc1cccc(S(=O)(=O)N2CCCCC2)c1	?	1.3%	14.7µM*	9.2
